# Bioassay records as filed in PubChem.
# DT40 TDP1 no CPT – qHTS for Inhibitors of human tyrosyl-DNA phosphodiesterase 1 (TDP1): qHTS in cells in absence of CPT; DT40 Tdp1-/- hTDP1 cells, no CPT, ATP luminescence, 48 h; Potency, µM (top dose mostly 46.2 µM), most hits filed as inhibitors; 15% of 420,000 active; further: nearly all actives have a fitted effect of over 55% in size
#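 Luminescent ATP content (CellTiter-Glo) served as the growth readout. Knockout chicken DT40 cells expressing human TDP1 were exposed to compounds without camptothecin for a minimum 48 hr at 37 °C.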
# TGFb SMAD3 inh – blocks TGF-b signaling; Potency, µM (highest dose often 46.1 µM), usual class: inhibitors; HepG2 CAGA-GFP TGF-b/SMAD3 reporter, GFP fluorescence, 18 h; TGF-beta stimulated, 500 pg/mL final; 1.2% of 410,000 active; further: nearly all actives have a fitted effect of over 65% in size
#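 First, reporter cells (HEPG2 CAGA-GFP) rested 2 h at 37 degrees C. Next, compounds were pinned in and TGF-beta added to 500 pg/mL final. After 18 h, GFP was imaged per cell and summed per well.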
# TDP1 cell CPT – growth inhibition of DT40 Tdp1-/-;hTDP1 cells with camptothecin (screen for TDP1 inhibitors) | chicken DT40 Tdp1-/-;hTDP1 cells + 20 nM CPT, ATP luminescence, 48 h | Potency, µM (highest dose often 46.2 µM), actives largely listed as inhibitors | 12% of 420,000 active | AID 686979; further: nearly all actives have a fitted effect of over 55% in size
#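 Cell growth measured by CellTiter-Glo luminescence after a minimum 48 h, 37 C compound exposure with 20 nM CPT in Tdp1-knockout DT40 cells stably expressing hTDP1, seeded 400/well; qHTS titration format.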
# IL-1B inflam inh – blocks inflammasome-driven IL-1 beta release; 4.7% of 360,000 active; activity change, % at 57.5 µM; THP-1 LPS/ATP IL-1B secretion, AlphaLISA, 16 h; hits give low values; in the data active means activity change below about -50%; inconclusive means mostly about -30% to -49%
#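 THP-1 cells pretreated 1 hr with compounds (up to 57.5 uM final), then stimulated with LPS (250 ng/mL final) plus ATP (1.25 mM final); secreted IL-1B measured by AlphaLISA after 16 hr, decreased signal indicating inhibition.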
# HepG2 viability – kills HepG2 cells in TGF-b inhibitor counter-screen | HepG2 CAGA-GFP viability, ATP luminescence, 18 h | Potency, µM (titrated, usually from 46.1 µM), usual class: cytotoxic | 0.76% of 410,000 active | AID 588856
#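 CellTiter-Glo luminescence gave cytotoxicity after 18 hours at 37 degrees C. The cells were HepG2 CAGA-GFP in 1% FBS DMEM, stimulated with 500 pg/mL TGF-beta after compound addition. %Activity was normalised to no-cell wells (complete cell-killing) and DMSO (no toxicity), and curves were fitted and classified.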
# S-ASM inh – inhibitors of human secretory acid sphingomyelinase; P17405; AID 504937; Potency, µM (titrated, usually from 57.5 µM), usual class: inhibitors; 0.006% of 340,000 active; placental ASM, HMU-PC fluorogenic substrate, 60 min
# Target sequence (P17405 47-631 limits assumed): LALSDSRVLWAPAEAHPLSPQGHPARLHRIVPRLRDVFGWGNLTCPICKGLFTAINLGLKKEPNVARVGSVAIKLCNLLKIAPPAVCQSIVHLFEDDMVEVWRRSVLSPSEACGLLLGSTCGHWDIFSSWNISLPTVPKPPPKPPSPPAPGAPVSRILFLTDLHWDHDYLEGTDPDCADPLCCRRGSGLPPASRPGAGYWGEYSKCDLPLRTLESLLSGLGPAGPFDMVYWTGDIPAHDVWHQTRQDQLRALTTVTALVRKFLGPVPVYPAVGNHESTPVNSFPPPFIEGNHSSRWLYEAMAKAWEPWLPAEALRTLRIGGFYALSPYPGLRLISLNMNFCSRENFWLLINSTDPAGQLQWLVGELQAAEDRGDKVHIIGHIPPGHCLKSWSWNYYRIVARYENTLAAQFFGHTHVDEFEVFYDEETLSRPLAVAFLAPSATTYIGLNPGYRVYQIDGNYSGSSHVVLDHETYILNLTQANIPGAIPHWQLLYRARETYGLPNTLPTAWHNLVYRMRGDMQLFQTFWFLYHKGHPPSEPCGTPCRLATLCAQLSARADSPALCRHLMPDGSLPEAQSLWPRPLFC
#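 Fluorogenic HMU-PC substrate (9 uM final) is turned over by placental ASM in 60 min at 37 C after a 10 min compound preincubation. Reaction ended by alkaline stop (pH 10), with fluorescence read at 386/447 nm.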
# Numbers stand for hits; n = inactive; u = inconclusive; x = no result shown; [ ] = dose if it differs, or a comment. This is a sample that favours compounds with a hit; in the whole collection about 19% have one here. Unless noted, the call rests on the fitted dose curve; in most records, active means well fitted curve in the direction sought with a large enough effect; inconclusive means small, poorly fitted or top-dose-only effect, or another doubt; inactive means no such curve, though single readings can be large; an effect the other way counts as inactive or inconclusive.
SMILES,DT40 TDP1 no CPT,TGFb SMAD3 inh,TDP1 cell CPT,IL-1B inflam inh,HepG2 viability,S-ASM inh
COc1ccc(S(=O)(=O)N2CCOCC2)cc1C(=O)N1CCCCC1,n,n,n,n,n,n
O=C(NCc1ccc(C(F)(F)F)cc1)C12CN(Cc3ccccc3)CC1C(c1cccc([N+](=O)[O-])c1)=NO2 (configuration not stated),16µM,n,n,n,n,n
COc1ccc(OC)c(NC(=O)c2cc(S(=O)(=O)NCc3ccco3)ccc2F)c1,u,n,n,n,n,n
COc1ccc(NC(=O)C2CC(c3ccc(Cl)cc3)=NO2)cc1OC (configuration not stated),u,n,n,n,n,n
Cc1cc(-c2ccc(S(=O)(=O)N3CCN(c4ccccc4F)CC3)s2)on1,n,n,u,n,n,n
Cc1cc(C)cc(N(CC(=O)NCCSc2ccccn2)S(=O)(=O)c2ccccc2)c1,25.9µM,n,u,n,n,n
COc1ccc(/C=C(/NC(=O)c2ccco2)C(=O)N2CCOCC2)cc1,n,n,n,n,n,n
O=C(COc1ccccc1F)OCC(=O)c1ccc([N+](=O)[O-])cc1,n,n,u,u,n,n
O=C(COC(=O)c1cc([N+](=O)[O-])ccc1N1CCOCC1)Nc1ccccc1OC(F)F,n,n,n,n,n,x
Cn1cccc1C1C=C(c2ccc(C(C)(C)C)cc2)Nc2ncnn21 (configuration not stated),23µM,n,u,n,n,n
Cc1onc(-c2ccccc2)c1C(=O)N1CCC(CO)(Cc2ccccc2)CC1,n,n,u,n,n,n
OCc1ccccc1O[C@H]1OC(CO)C(O)C(O)C1O (some centres not stated),n,x,n,x,x,x
Cc1ccc(-c2ccc(CN3C(CC(C)C)C(=O)N(Cc4cn(Cc5ccco5)nn4)CCS3(=O)=O)cc2)cc1 (configuration not stated),u,n,n,n,n,x
O=C(NCc1ccccn1)c1cc(-c2ccc(Cl)cc2)oc1C(F)(F)F,u,11µM,u,n,n,n
Cc1nc(N2CCCCC2)c2c(C)c(C(=O)Nc3cccc(C(F)(F)F)c3)sc2n1,u,n,u,n,n,u
COc1ccc(-c2onc(C)c2C)cc1S(=O)(=O)NCc1ccc(Br)cc1,13µM,n,10µM,x,n,x
COc1cccc(CN2C(=O)C3(SCC(=O)N3c3ccc(C)c(Cl)c3)c3ccccc32)c1 (configuration not stated),x,n,x,x,n,x
FC(F)(F)c1ccccc1-c1nc(NCCN2CCOCC2)c2ccccc2n1,n,x,n,x,x,x
O=C(Nc1nnc(C2CC2)s1)C1CCCCC1,n,n,n,n,n,n
Cc1c(Cl)cccc1NC(=S)NCCc1ccccn1,n,n,n,x,n,n
Cc1ccc(OC(=O)COc2ccccc2C)cc1,n,n,n,n,n,n
CN(Cc1ccccc1)S(=O)(=O)c1ccc(Cl)c(C(=O)NCc2cccnc2)c1,u,n,u,n,n,n
CC(C)C1C(=O)N(Cc2cn(Cc3ccco3)nn2)CCS(=O)(=O)N1Cc1ccc(-c2ccc(Cl)c(Cl)c2)cc1 (configuration not stated),3.26µM,u,4.61µM,n,n,x
CCN(CC)c1ccc(/C=N/NC(=O)c2cc(C)nc3ccccc23)cc1,u,n,n,n,n,n
Cc1ccc(NC(=S)NCC2CCCO2)cc1C (configuration not stated),n,n,n,n,n,n
SMILES,DT40 TDP1 no CPT,TGFb SMAD3 inh,TDP1 cell CPT,IL-1B inflam inh,HepG2 viability,S-ASM inh
O=C(COC(=O)/C=C/c1ccccc1[N+](=O)[O-])NCc1ccco1,n,n,n,n,n,n
COC(=O)C1=C(C)N(c2ccc(OC)cc2)C(C)=C(C(=O)OC)C1c1ccc(OC)cc1,16.4µM,n,8.2µM,n,n,n
CCc1ccc(-c2nc(CN3CCC(C(=O)NCc4ccccc4OC)CC3)c(C)o2)cc1,u,u,18.4µM,u,14.1µM,n
CCCCNc1ccc(C(CC(N)=O)NC(=O)c2ccccc2)cc1[N+](=O)[O-] (configuration not stated),15µM,u,18µM,n,n,u
COc1ccc(/C(C)=N/NC(=O)c2ccc(CSc3cccc4cccnc34)cc2)cc1OC,16µM,n,u,n,n,n
COCCCNc1nc2c(-c3ccc(Cl)cc3)nnn2c2ccccc12,n,n,n,n,n,n
Cc1ccc(NS(=O)(=O)c2cc3c4c(cccc4c2)C(=O)NC3=O)cc1C,8.2µM,u,6.51µM,n,n,n
Cc1ccccc1CN1c2ccccc2S(=O)(=O)c2ccccc21,n,n,n,x,n,x
CN(Cc1ccccc1)C(=O)c1ccc(S(=O)(=O)N(C)c2ccccc2)cc1,u,n,u,n,n,n
Cc1ccc(-c2nn(-c3ccc(F)cc3)cc2C(=O)N(C)CC(=O)Nc2ccc(N3CCOCC3)cc2)cc1,15µM,n,u,n,n,n
O=C(CCC(=O)Nc1ccccc1Cl)NNC(=O)NC1CCCCC1,n,n,n,n,n,n
CCOC(=O)c1c(C)oc2nc(C)nc(NCc3cccc(Cl)c3)c12,20.6µM,n,u,x,n,x
COc1cc([N+](=O)[O-])cc(/C=C2/SC(=S)N(Cc3ccccc3)C2=O)c1O,7.3µM,u,16µM,n,n,n
COc1cc(OC)cc(C(=O)N2CCN(Cc3ccccc3C(F)(F)F)CC2)c1,u,n,u,n,n,n
Cc1ccc(C(CC(=O)Nc2cc(C)cc(C)c2)N2Cc3ccccc3C2=O)cc1 (configuration not stated),23µM,u,15µM,x,n,x
CC(C)CC1C(=O)N(Cc2cn(Cc3ccco3)nn2)CCS(=O)(=O)N1Cc1ccc(-c2ccc(F)cc2)cc1 (configuration not stated),16.4µM,u,u,-71.9,n,x
O=C(Nc1nc(-c2cccnc2)cs1)c1ccc(S(=O)(=O)N2CCOCC2)cc1,u,n,u,n,n,n
O=C(Nc1ccccc1C(=O)N1CCN(c2cccc(Cl)c2)CC1)C1=CSCCO1,20.6µM,n,n,n,n,n
COC(=O)N/N=C/c1cn(CCCOc2ccccc2)c2ccccc12,u,u,26µM,n,n,n
